PubChem BioAssay (Tox21)
Results filed as inconclusive are left out. Values without a mark were called inactive. Active and inactive are the calls of the source. Calls come from the whole dose curve; as a rule, active = well fitted activation curve with a large enough effect in the repeat runs; inconclusive = weak or mixed curves; inactive = flat fitted curve, though single readings scatter.

Test: A CellTox Green Cytotoxicity Assay to monitor cytotoxicity in HepG2 cells - 16 hour (AID 1224876); note: nearly all actives have a fitted effect of over 45% in size
Conditions: CellTox Green fluorescence; series mostly up to 76.8 µM; cytotoxicity increase: at the top concentration
Excerpt: National Center for Advancing Translational Sciences [NCATS]
NIH Chemical Genomics Center [NCGC]
U.S. Environmental Protection Agency [EPA]
National Institutes of Environmental Health Sciences [NIEHS]
National Toxicology Program [NTP]
Cell-based models are critical for drug discovery. Determining the natural cytotoxic effects resulting from test compounds is an essential research activity. A CellTox Green Cytotoxicity Assay to monitor cytotoxicity in real time of continues cell culture during 40 hours of the compound treatment was used to screen Tox21 10K library compounds in HepG2 cells. CellTox Green Cytotoxicity Assay is a nonlytic, homogeneous, biofluorescent method to measure cytotoxicity in cell culture after experimental manipulation. The assay system uses a proprietary asymmetric cyanine dye that is excluded from viable cells but preferentially stains the dead cell's DNA. […] Viable cells produce no appreciable increases in fluorescence. Therefore, the fluorescence signal produced by the binding interaction with dead cell DNA is proportional to cytotoxicity.
The mixture of HepG2 cell suspension and reagents were dispensed at 600cells/6 ul/well in 1536-well tissue culture treated black solid bottom plates using a Multidrop dispenser. After the assay plates were incubated at a 37 C/5% CO2 incubator for 5 hours, 23 nL of compounds dissolved in DMSO, positive and negative controls was transferred to the assay plate by a pintool work station. The plates were incubated at 37 C for 40 hours. The fluorescence intensity were measured at 0h, 8h, 16h, 24h, 32h and 40h time points using ViewLux plate reader during compound treatment.
% is set by controls: 0 for no effect and ±100 for the full control effect; potency is the fitted concentration of half-maximal effect.

Row | Compound | cytotoxicity increase | Potency
1 | CCN(CCO)CCCC(C)Nc1ccnc2cc(Cl)ccc12 (stereo not given) | 19.7% [at 6.97 µM] | –
2 | CCCCCCCCCCCCC(=O)O | -0.0635% | –
3 | Nc1nc(CC(=O)O)cs1 | -0.399% | –
4 | CC(C)c1ccccc1C(C)C | 3.09% | –
5 | Oc1ccc(Sc2ccc(O)cc2)cc1 | -0.513% | –
6 | O=C(O)C1CCC(C(=O)O)CC1 (stereo not given) | -12.1% | –
7 | NC(=S)N/N=C/c1cccnc1 | -20.8% [at 35.3 µM] | –
8 | CC(=O)c1ccc2c(c1)[C@H](NC(=O)c1ccc(F)cc1)[C@@H](O)C(C)(C)O2 | -3.46% | –
9 | CCCOc1ccc2nc(NC(=O)OC)[nH]c2c1 | -1.13% [at 35.3 µM] | –
10 | O=CNc1ccccc1 | -3.18% | –
11 | CCOc1ccc(NC(=O)CC(C)=O)cc1 | -13.7% | –
12 | Cc1ccc2c(ccc3ccccc32)c1 | -5.58% | –
13 | CC(=O)[C@@]1(O)CC[C@H]2[C@@H]3C[C@H](C)C4=CC(=O)CC[C@]4(C)[C@H]3CC[C@@]21C | 1.74% [at 35.3 µM] | –
14 | NC(N)=N/N=C/c1c(Cl)cccc1Cl | 8.04% [at 35.3 µM] | –
15 | CCOC(=O)[C@H](CCc1ccccc1)N[C@H]1CCc2ccccc2N(CC(=O)O)C1=O | – | 26.8 µM (active)
16 | O=S1(=O)N=C(O)c2ccccc21 | -9.96% [at 35.3 µM] | –
17 | C=CC[N+]1([C@H]2C[C@H]3[C@@H]4CC[C@H]5C[C@H](OC(C)=O)[C@@H](N6CCCCC6)C[C@]5(C)[C@H]4CC[C@]3(C)[C@H]2OC(=O)CC)CCCCC1 | -12% [at 35.3 µM] | –
18 | OC(CCN1CCCCC1)(c1ccccc1)C1CCCCC1 (stereo not given) | -2.31% [at 35.3 µM] | –
19 | Cc1cccc(C(C)(C)C)c1O | 39% | –
20 | Nc1nc(N)c(-c2ccccc2)s1 | -9.77% [at 35.3 µM] | –

Row | Compound | cytotoxicity increase | Potency
21 | Cc1occc1S | -7.16% | –
22 | Cc1cc(O)ccc1N | 2.48% | –
23 | Cc1ccc(C(N)=O)cc1N | -4.41% | –
24 | Cc1cc(NC(=O)C(=O)O)cc(C)c1Oc1ccc(O)c2c1CCC2 | -18.6% | –
25 | C#CCOC(=O)[C@@H](C)Oc1ccc(Oc2ncc(Cl)cc2F)cc1 | -10.2% | –
26 | O=C(O)c1cn(C2CC2)c2cc(Cl)c(F)cc2c1=O | 2.9% [at 35.3 µM] | –
27 | N#CCc1cccc(C(F)(F)F)c1 | 3.43% | –
28 | O=C(O)Cc1cc(I)c(Oc2ccc(O)c(I)c2)c(I)c1 | -2.08% | –
29 | CNS(=O)(=O)Cc1ccc2[nH]cc(CCN(C)C)c2c1 | -9.22% [at 35.3 µM] | –
30 | CCCCOC(=O)/C=C\C(=O)OCCCC | 13.9% | –
31 | Nc1ccc(C(=O)N2CC3CC(CN(Cc4ccccc4)C3)C2)cc1 | -10.8% [at 35.3 µM] | –
32 | CCc1nn(C2CCCCC2)c2cc(C3(C#N)CCC(C(=O)O)CC3)ccc12 (stereo not given) | 3.86% | –
33 | CC(C)NCC(O)COc1ccc(CC(N)=O)cc1 (stereo not given) | -12.6% | –
34 | NCCCN(CCO)CCO | -3.81% | –
35 | CCOC(=O)CC(=O)c1cc(F)c(Cl)nc1Cl | -12.5% | –
36 | SC1CCCC1 | -7.11% | –
37 | CC(C(=O)O)c1ccc(-c2ccccc2)c(F)c1 (stereo not given) | – | 49 µM (active)
38 | CN(C)CC[C@@H](c1ccc(Br)cc1)c1ccccn1 | -0.0994% [at 35.3 µM] | –
39 | Cc1cc(C)c(S(=O)(=O)O)cc1N=Nc1cc(S(=O)(=O)O)c2ccccc2c1O | -45.9% | –
40 | Cc1c(Cn2ccnc2)c2ccccc2n1CCC(=O)O | 0.485% [at 35.3 µM] | –
